According to the supplement of paper PMC8728848:
The entries come from a sample that favours the strongest signals as a whole.

Experiments:
Experiment in all cases: glycan array binding signal (z-score within array); higher = stronger binding
Details in all cases: glycan notation: IUPAC condensed, linker removed
Fuc(a1-2)Gal = target: Fuc(a1-2)Gal
In short: (§1)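 Glycan array binding is given as a within-array Z-score, which can be read as non-binding when negative. The arrays, 3228 of them, came from the Consortium for Functional Glycomics database and were retained only where the protein sequence was available. Z-scores were averaged across arrays of the same protein sequence at different concentrations or buffers and across linkers.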

[1] = target: Fuc(a1-2)Gal(b1-3)GalNAc(b1-4)[Neu5Ac(a2-3)]Gal(b1-4)Glc
In short: as §1

[2] = target: Fuc(a1-2)Gal(b1-3)[Fuc(a1-4)]GlcNAc(b1-2)Man(a1-3)[Fuc(a1-2)Gal(b1-3)[Fuc(a1-4)]GlcNAc(b1-2)Man(a1-6)]Man(b1-4)GlcNAc(b1-4)[Fuc(a1-6)]GlcNAc(b1-4)[Fuc(a1-6)]GlcNAc
In short: as §1

[3] = target: Fuc(a1-2)Gal(b1-4)GlcNAc(b1-2)Man(a1-3)[Fuc(a1-2)Gal(b1-4)GlcNAc(b1-2)Man(a1-6)]Man(b1-4)GlcNAc(b1-4)[Fuc(a1-6)]GlcNAc
In short: as §1

[4] = target: Fuc(a1-2)Gal(b1-4)[Fuc(a1-3)]GlcNAc(b1-3)Gal(b1-4)[Fuc(a1-3)]GlcNAc(b1-3)Gal(b1-4)[Fuc(a1-3)]GlcNAc
In short: as §1

[5] = target: Fuc(a1-2)[Gal(a1-3)]Gal(b1-4)GlcNAc(b1-2)Man(a1-3)[Fuc(a1-2)[Gal(a1-3)]Gal(b1-4)GlcNAc(b1-2)Man(a1-6)]Man(b1-4)GlcNAc(b1-4)GlcNAc
In short: as §1

[6] = target: Fuc(a1-2)[Gal(a1-4)]Gal(b1-4)GlcNAc
In short: as §1

[7] = target: Fuc(a1-3)[Gal(b1-4)]GlcNAc
In short: as §1

[8] = target: Gal(b1-3)GalNAc(a1-3)[Fuc(a1-2)]Gal(b1-4)Glc
In short: as §1

[9] = target: Gal(b1-3)GlcNAc(a1-3)Gal(b1-4)GlcNAc
In short: as §1

[10] = target: Gal(b1-3)GlcNAc(b1-3)Gal(b1-4)GlcNAc(b1-3)Gal(b1-4)GlcNAc(b1-2)[Gal(b1-3)GlcNAc(b1-3)Gal(b1-4)GlcNAc(b1-3)Gal(b1-4)GlcNAc(b1-6)]Man(a1-6)[Gal(b1-3)GlcNAc(b1-3)Gal(b1-4)GlcNAc(b1-3)Gal(b1-4)GlcNAc(b1-2)Man(a1-3)]Man(b1-4)GlcNAc(b1-4)[Fuc(a1-6)]GlcNAc
In short: as §1

[11] = target: Gal(b1-3)[Fuc(a1-4)]GlcNAc(b1-3)Gal(b1-3)[Fuc(a1-4)]GlcNAc
In short: as §1

[12] = target: Gal(b1-3)[Neu5Ac(a2-6)]GlcNAc(b1-4)Gal(b1-4)Glc
In short: as §1

[13] = target: Gal(b1-4)GlcNAc(b1-2)[Gal(b1-4)GlcNAc(b1-4)]Man(a1-3)[GlcNAc(b1-4)][Gal(b1-4)GlcNAc(b1-2)[Gal(b1-4)GlcNAc(b1-6)]Man(a1-6)]Man(b1-4)GlcNAc(b1-4)GlcNAc
In short: as §1

[14] = target: Gal(b1-4)GlcNAc(b1-3)Gal(b1-3)GlcNAc
In short: as §1

[15] = target: Gal(b1-4)GlcNAc(b1-3)Gal(b1-4)GlcNAc(b1-3)Gal(b1-4)GlcNAc
In short: as §1

[16] = target: Gal(b1-4)GlcNAc(b1-3)Gal(b1-4)GlcNAc(b1-3)Gal(b1-4)GlcNAc(b1-3)Gal(b1-4)GlcNAc(b1-2)Man(a1-3)[Gal(b1-4)GlcNAc(b1-3)Gal(b1-4)GlcNAc(b1-3)Gal(b1-4)GlcNAc(b1-3)Gal(b1-4)GlcNAc(b1-2)Man(a1-6)]Man(b1-4)GlcNAc(b1-4)[Fuc(a1-6)]GlcNAc
In short: as §1

[17] = target: Gal(b1-4)GlcNAc(b1-3)Gal(b1-4)GlcNAc(b1-3)Gal(b1-4)GlcNAc(b1-3)Gal(b1-4)GlcNAc(b1-2)[Gal(b1-4)GlcNAc(b1-3)Gal(b1-4)GlcNAc(b1-3)Gal(b1-4)GlcNAc(b1-3)Gal(b1-4)GlcNAc(b1-6)]Man(a1-6)[Gal(b1-4)GlcNAc(b1-3)Gal(b1-4)GlcNAc(b1-3)Gal(b1-4)GlcNAc(b1-3)Gal(b1-4)GlcNAc(b1-2)Man(a1-3)]Man(b1-4)GlcNAc(b1-4)[Fuc(a1-6)]GlcNAc
In short: as §1

[18] = target: Gal(b1-4)GlcNAc(b1-3)Gal(b1-4)GlcNAc(b1-3)Gal(b1-4)GlcNAc(b1-3)Gal(b1-4)GlcNAc(b1-3)Gal(b1-4)GlcNAc(b1-2)Man(a1-3)[Gal(b1-4)GlcNAc(b1-3)Gal(b1-4)GlcNAc(b1-3)Gal(b1-4)GlcNAc(b1-3)Gal(b1-4)GlcNAc(b1-3)Gal(b1-4)GlcNAc(b1-2)Man(a1-6)]Man(b1-4)GlcNAc(b1-4)GlcNAc
In short: as §1

[19] = target: Gal(b1-4)GlcNAc(b1-3)Gal(b1-4)GlcNAc(b1-6)[Gal(b1-3)]GalNAc
In short: as §1

[20] = target: Gal(b1-4)GlcNAc(b1-3)[Gal(b1-4)GlcNAc(b1-6)]Gal(b1-4)GlcNAc
In short: as §1

Gal3S6S(b1-4)GlcNAc = target: Gal3S6S(b1-4)GlcNAc
In short: as §1

Gal6S(b1-3)GlcNAc6S = target: Gal6S(b1-3)GlcNAc6S
In short: as §1

Gal6S(b1-4)Glc = target: Gal6S(b1-4)Glc
In short: as §1

GalNAc(b1-4)GlcNAc = target: GalNAc(b1-4)GlcNAc
In short: as §1

GalNAc3S(b1-4)GlcNAc = target: GalNAc3S(b1-4)GlcNAc
In short: as §1

GalNAc3S(b1-4)GlcNAc3S = target: GalNAc3S(b1-4)GlcNAc3S
In short: as §1

[21] = target: GalNAc3S(b1-4)[Fuc(a1-3)]GlcNAc
In short: as §1

B1: SfaEH (Escherichia coli), Q1RDG5 (protein)
chain: LLCRNNQTGQVFNSGDTSFRVNVSPVVQYDKSISVLDLSQLVSCQNEDSTGQNYDYLKILKGSGFSPALDTKTYGRLDFTSRPTGYARQLPLQFDLQVTEAFYQYGVWKPFPAKLYLYPAPGVFGKVINNGDLLATLYVNKFSTKGQEAGERNFTWRFYATNDVYIQTGTCRVSSNNVKVDLPSYPGGPVTVPLTVRCDQTQSVSYTLSGPVTGSGNTVFANTAASGSGGVGIQLSDNVGPVPAGQPRSLGQVGSSPVSLGLKASYALTGQASPTPGAVQSVINVTFSYN
For B1, the “glycan array binding signal (z-score)” value (Fuc(a1-2)Gal) was -0.532, the “glycan array binding signal (z-score)” value [1] was -0.413 and the “glycan array binding signal (z-score)” value [2] was 1.21. For the same binder, the “glycan array binding signal (z-score)” value [3] was -0.238, the “glycan array binding signal (z-score)” value [4] was 1.77 and the “glycan array binding signal (z-score)” value [5] was -0.531. For the same binder, the “glycan array binding signal (z-score)” value [6] was 0.037, the “glycan array binding signal (z-score)” value [7] was -0.018 and the “glycan array binding signal (z-score)” value [8] was -0.503. The “glycan array binding signal (z-score)” value [9] was -0.23, the “glycan array binding signal (z-score)” value [10] was 3.4 and the “glycan array binding signal (z-score)” value [11] was 0.274. For the same binder, the “glycan array binding signal (z-score)” value [12] was -0.638, the “glycan array binding signal (z-score)” value [13] was 1.56 and the “glycan array binding signal (z-score)” value [14] was 0.732. The “glycan array binding signal (z-score)” value [15] was 0.382, the “glycan array binding signal (z-score)” value [16] was -0.08 and the “glycan array binding signal (z-score)” value [17] was 3.01. For the same binder, the “glycan array binding signal (z-score)” value [18] was 2.05, the “glycan array binding signal (z-score)” value [19] was -0.15 and the “glycan array binding signal (z-score)” value [20] was 0.131. For the same binder, the “glycan array binding signal (z-score)” value (Gal3S6S(b1-4)GlcNAc) was 2.12, the “glycan array binding signal (z-score)” value (Gal6S(b1-3)GlcNAc6S) was -0.513 and the “glycan array binding signal (z-score)” value (Gal6S(b1-4)Glc) was -0.148. The “glycan array binding signal (z-score)” value (GalNAc(b1-4)GlcNAc) was -0.125, the “glycan array binding signal (z-score)” value (GalNAc3S(b1-4)GlcNAc) was -0.199 and the “glycan array binding signal (z-score)” value (GalNAc3S(b1-4)GlcNAc3S) was 0.153. The “glycan array binding signal (z-score)” value [21] was 2.28.
